# This is a sample that favours compounds with a hit; in the whole collection about 3.1% have one here.
# EBV LMP1 NFkB – reduces LMP1-driven NF-kappaB luciferase signal; AID 504558; LMP1-induced NF-kappaB luciferase reporter cells, luminescence; 350,000 tested, 0.69% active; inhibition, % at 12.5 µM; in the data active = inhibition above about 41%; inconclusive = no clear call, values can overlap the other calls;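 also: 0% = neutral control wells and 100% = reference inhibitor control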
# PAX8 inh HTS – inhibitors of PAX8 transcriptional activity in RMG-I cells; inhibition, % at 12.6 µM; RMG-I TPO-luciferase reporter, SteadyGlo, 24 h; 360,000 tested, 1.2% active;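 active = mean replicate inhibition at least 60% with every replicate also reaching 60%; inconclusive = only one of the two criteria is met; inactive = mean below 60% and not all replicates reaching 60%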;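 also: luciferase light reporting Pax8 driven TPO promoter activity; plate controls were median of neutral control wells for no effect and mitoxantrone controls for full effect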
# TWEAK Fn14 block – blocks TWEAK-Fn14 interaction in a reporter cell assay | inhibition, % at 10 µM | AID 1159606 | TWEAK-stimulated Fn14 reporter cells, luciferase luminescence, 8 h | 360,000 tested, 2% active; in the data active = inhibition above about 50%
# LGR2 antag – inhibitors of bursicon-induced Drosophila LGR2 receptor cAMP signaling. inhibition, % at 9.99 µM. HEK293 LGR2, CRE-luciferase, bursicon-stimulated, 4 h. 380,000 tested, 0.35% active;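 active = drop in luminescence signal, shown as inhibition above about 50% in the replicate tests, limit read from the data, passing the limit was not always enough; inconclusive = probably only some replicates passing the limit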;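 also: agonist challenge used bursicon conditioned medium at about half maximal strength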
# TROY NFkB inh – blocks TROY-dependent signaling in reporter cells. 360,000 tested, 0.98% active. Q293 LMP1-TROYcd NF-kB luciferase reporter, 4 h. inhibition, % at 10 µM;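 active = compounds whose plate-normalised and pattern-corrected inhibition of the luciferase reporter signal at the single screening dose is 50% or more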
# EWS-Fli inh – EWS/Fli transcriptional activity inhibition. 350,000 tested, 0.67% active. A673 NR0B1-luciferase reporter, viability-normalised. inhibition, % at 12.6 µM. AID 651661;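 active = mean inhibition of at least 50% after viability correction, with every replicate also passing that limit; inconclusive = mean reaches 50% but only one of two replicates passes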;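 also: firefly luciferase signal divided by Alamar Blue viability fluorescence both relative to DMSO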
# An asterisk follows results filed as active; ? = inconclusive; · = not tested or not shown; + = active, no number; ! = not active in a repeat.
SMILES,EBV LMP1 NFkB,PAX8 inh HTS,TWEAK Fn14 block,LGR2 antag,TROY NFkB inh,EWS-Fli inh
CCCCCOC(=O)Cn1c(=O)c2c(nc(N3CCOCC3)n2C)n(C)c1=O,8.0,8.1,-6.1,·,6.5,·
C[C@H]1CN([C@@H](C)CO)C(=O)Cc2cc(NS(=O)(=O)c3cccs3)ccc2O[C@H]1CN(C)S(=O)(=O)c1cccs1,·,-5.9,·,-1.8,·,2.9
O=C(NCc1cccc(Cl)c1)c1cc(COc2ccc3ncccc3c2)on1,7.9,-19.5,60.9*,·,53.2*,-2.6
CCC(C)C(=O)Nc1ncc2c(n1)CC(c1cccs1)CC2=O (stereo unspecified),-4.4,·,-17.4,·,-10.1,·
CO[C@H]1CN(C)C(=O)c2ccc(NS(C)(=O)=O)cc2OC[C@@H](C)N(C(=O)C2CCOCC2)C[C@H]1C,·,·,·,20.9,·,-2.4
CC1(C)Cc2c(c(=S)nc(-c3ccccc3)n2CCOCCO)CO1,-3.5,·,54.7*,·,·,·
COc1ccc(CNC(=O)C[C@H]2C[C@H]3c4cc(NC(=O)CN(C)C)ccc4O[C@H]3[C@@H](CO)O2)cc1,·,-1.4,·,-8.4,·,-5.8
COc1cc(OC)cc(C(=O)c2c(C)c(C#N)c3ccccn23)c1,6.0,10.4,9.6,-1.2,-24.2,58.3*
COCC(=O)N(C)C[C@H]1Oc2cc(C#Cc3ccccc3)ccc2S(=O)(=O)N([C@H](C)CO)C[C@@H]1C,·,·,·,-10.3,·,-6.4
COC(=O)c1ccc2c(c1)C(C)(C)C(/C=C/c1ccccc1O)=[N+]2C,-22.2,·,87.4*,56.2*,14.0,·
Cc1ccc(NC(=O)COC(=O)c2ccco2)cc1,-1.3,-16.2,-26.2,-4.1,-39.4,2.6
Cc1sc2ncnc(N3CCC(C(=O)N(C)CC(=O)Nc4ccc(Cl)c(C(F)(F)F)c4)CC3)c2c1C,10.6,77.7*,51.0*,-15.3,58.0*,28.1
Cc1ccc(S(=O)(=O)N(C)C[C@H]2OCCCC[C@H](C)Oc3ccc(NS(=O)(=O)c4ccccc4)cc3C(=O)N([C@H](C)CO)C[C@@H]2C)cc1,·,62.3*,·,-4.3,·,20.5
Cc1cc(OCC(=O)NC(C)C)cc(C)c1Br,-6.5,65.1*,4.2,-3.4,22.6,5.5
CCOC(=O)c1c(C)[nH]c(C(=O)OCC(=O)Nc2sccc2C(N)=O)c1C,15.6,30.3,83.6*,70.7*,63.9*,-30.5
CC(C)Oc1ccc(F)cc1-c1cc(C(=O)NCc2cc(C(F)(F)F)cc(C(F)(F)F)c2)[nH]n1,·,53.9,50.9*,9.0,48.3,5.0
CCN(CC(=O)Nc1ccc2c(c1)OCCO2)C(=O)COc1cc(C)ccc1Cl,1.2,7.9,87.2*,5.5,-2.9,-8.3
O=C(NCc1cc(C(F)(F)F)ccc1Cl)c1cccc2c1C(=O)c1ccc(N3CCC(N4CCCCC4)CC3)cc1S2(=O)=O,-38.0,93.8*,-93.0,+,-6.8,47.9
COC(=O)C[C@H]1CC[C@H]2[C@@H](COc3ccc(NC(=O)c4ccc(F)cc4)cc3C(=O)N2C)O1,·,-4.8,·,5.4,·,·
O=C(C[C@H]1CC[C@@H]2[C@H](COC[C@@H](O)CN2Cc2ccccc2)O1)NCCCN1CCOCC1,·,-8.7,·,9.9,·,0.1
O=C(C[C@@H]1CC[C@@H]2[C@H](COC[C@H](O)CN2Cc2nccs2)O1)NCc1ccccc1F,·,-37.1,·,-0.1,·,-15.1
COc1ccc(NC(=O)N(C)C[C@H]2Oc3ccc(NS(=O)(=O)c4ccc(OC)cc4)cc3CC(=O)N([C@@H](C)CO)C[C@@H]2C)cc1,·,-8.4,·,1.3,·,-8.0
Cc1nn(-c2nc3ccccc3s2)c(C)c1Oc1ccccc1O,-73.0,·,46.9,·,62.3*,·
Cc1cc(C)c(C#N)c(SCc2nnc(-c3ccccc3)o2)n1,59.2*,17.5,99.9*,77.1*,89.6*,78.5*
Cc1cc(C(=O)N/N=C2\CCCC(=O)C2)c(C)n1-c1ccccc1,-7.1,-13.4,42.7,-6.0,74.9*,·
SMILES,EBV LMP1 NFkB,PAX8 inh HTS,TWEAK Fn14 block,LGR2 antag,TROY NFkB inh,EWS-Fli inh
Cc1ccc(-c2nc3nc4ccccc4nc3n2Cc2ccco2)cc1,-8.6,-64.4,89.5*,·,73.6*,·
Cc1ccc(C(=O)Nc2nc3ccccc3s2)s1,-52.3,·,69.1*,·,10.4,·
CC(C)NC(=O)Nc1ccc2c(c1)C(=O)N([C@@H](C)CO)C[C@@H](C)[C@@H](CN(C)Cc1ccc(Cl)c(Cl)c1)OCCCC[C@@H](C)O2,·,22.0,·,17.4,·,3.3
CC(CCc1ccccc1)NC(=O)COC(=O)c1ccc(S(C)(=O)=O)c([N+](=O)[O-])c1 (stereo unspecified),-0.8,-11.7,71.1*,37.8,69.6*,4.9
CCOC(=O)c1ccc(N=c2sc(C(=O)OC)cc(=O)n2-c2ccc(C(=O)OCC)cc2)cc1,-1.9,·,54.1*,57.7*,20.5,13.0
c1ccc(-c2nc(-c3cccs3)[nH]c2-c2ccccc2)cc1,6.3,·,52.3*,11.8,-13.6,18.5
O=C(Nc1cccnc1Cl)c1ccc2c(Cl)c3c(nc2c1)CCC3,-23.4,-112.1,54.4*,-12.7,-4.6,1.7
CN(C)C(=O)C[C@H]1C=C[C@H](NC(=O)c2ccc(F)cc2)[C@H](CO)O1,·,·,·,3.1,·,·
C[C@H]1CN([C@@H](C)CO)C(=O)c2cc(-c3ccc(F)cc3)cnc2O[C@@H]1CN(C)C(=O)Cc1ccccc1,·,·,·,-5.1,·,10.8
Cc1ccc([C@@H]2CC=C(C(=O)O)[C@H](c3ccc(C(C)(C)C)cc3)N2S(=O)(=O)c2ccc(C)cc2)cc1,3.7,21.7,52.0*,1.6,64.9*,-4.7
Cc1ccc(S(=O)(=O)N2[C@@H](c3ccc(C(C)(C)C)cc3)C(C(=O)O)=CC[C@H]2c2ccc(Cl)cc2)cc1,7.8,-0.1,89.4*,13.0,88.0*,-18.6
CN(c1cccc(NC(=O)Nc2cccc(Cl)c2)c1)S(C)(=O)=O,-3.1,·,81.9*,·,5.5,·
O=C(COC(=O)c1ccc(O)cc1)NCCC1=CCCCC1,0.1,2.4,0.2,-6.2,9.6,-1.3
COc1ccccc1CNS(=O)(=O)c1ccc(-c2cnc(C3CC3)o2)cc1,45.5*,33.6,5.3,13.5,22.0,61.2*
CO[C@@H]1CN(C)C(=O)c2cc(NS(=O)(=O)c3cccc(C)c3)ccc2OC[C@H](C)NC[C@@H]1C,·,·,·,8.6,·,-1.1
CO[C@@H](CN(C)C(=O)c1ccc2c(c1)OCO2)[C@@H](C)CN([C@@H](C)CO)S(=O)(=O)c1ccc(F)cc1,·,·,·,-3.4,·,-8.2
COc1ccccc1C(=O)Nc1ccc2c(c1)C(=O)N(C)[C@@H]1CC[C@@H](CC(=O)NCc3ccc(Cl)c(Cl)c3)O[C@H]1CO2,·,92.7*,·,24.3,·,1.8
Clc1ccc(-c2nc3ccccn3c2CN2CCCCC2)cc1,-3.9,-24.6,83.4*,-3.3,54.6*,-2.8
COc1ccc2cc3cc(C(=O)Nc4cc(OC)c(OC)c(OC)c4)oc3nc2c1,31.6,26.1,63.5*,·,26.3,·

# Screening results from PubChem.
